Screening data from PubChem BioAssay.
Shown are actives, neighbours in structure and some others; about 1.9% of the full set was active somewhere.
Cardio protect = modulators protecting cardiomyocytes from myocardial damage; H9c2 cardiomyocytes, H2O2 injury protection, ATPLite, 2 h; protection from H2O2 cell death, % at 20 µM; 0.63% of 360,000 active; AID 588492;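 active = compounds giving at least 50% protection of heart cells from peroxide-induced death in the single-dose screen, raw or plate-pattern-corrected value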;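 also: 0% = DMSO wells with peroxide and 100% = DMSO wells without peroxide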
ATG4B inh = inhibitors of human ATG4B cysteine protease. 0.51% of 340,000 active. ATG4B cleavage of LC3-PLA2, NBD-HPC fluorescence, 1 h. inhibition, % at 8.33 µM; in the data active = inhibition above about 40%
PP5 primary = inhibitors of human protein phosphatase 5 (PP5); 0.18% of 320,000 active; AID 1987; P53041; purified PP5c, OMFP substrate fluorescence; inhibition, % at 6.7 µM;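 active = inhibition above the campaign's mean inhibition across all tested compounds plus 3 SD, cut at about 9.5% in these data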;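 also: 0% = DMSO only and 100% = 100 µM cantharidin control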
PP1 counter = PP1-alpha (human) inhibition in PP5 counter-screen; P62136; purified PP1alpha, OMFP fluorescence; inhibition, % at 6.7 µM; 0.9% of 320,000 active; AID 2235;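 active = inhibition above the mean inhibition of all tested compounds plus 3 SD, computed separately for each screening campaign, cut at about 15% in these data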
Target sequence (P62136 whole entry, looked up): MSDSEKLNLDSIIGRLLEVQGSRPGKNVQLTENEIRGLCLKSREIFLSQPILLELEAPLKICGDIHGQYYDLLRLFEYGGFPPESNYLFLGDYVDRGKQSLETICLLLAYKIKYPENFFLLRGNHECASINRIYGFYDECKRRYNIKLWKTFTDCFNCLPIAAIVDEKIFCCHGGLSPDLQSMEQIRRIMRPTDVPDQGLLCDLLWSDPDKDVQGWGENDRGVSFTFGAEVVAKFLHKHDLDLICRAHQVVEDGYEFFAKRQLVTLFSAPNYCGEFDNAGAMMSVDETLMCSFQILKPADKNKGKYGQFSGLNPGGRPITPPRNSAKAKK
Numbers without * were called inactive.

`COc1ccccc1-c1cc(C(=O)N/N=C/C=C/c2ccccc2[N+](=O)[O-])c2ccccc2n1` gave Cardio protect 54*, ATG4B inh 18, PP5 primary 3 and PP1 counter 2.
For Cc1ccc(-c2cn3cccnc3n2)cc1NC(=O)c1ccc(Br)o1 the results were Cardio protect 12, ATG4B inh 29, PP5 primary 3 and PP1 counter 1.
COC(=O)c1ccc(C2C(C(=O)c3ccc(C)o3)=C(O)C(=O)N2c2cc(C)on2)cc1 (centres undefined) was read as Cardio protect 9, ATG4B inh -5, PP5 primary 1 and PP1 counter 16*.
For O=C(COc1ccc(F)cc1)N/N=C/c1cccc2cccnc12 the results were Cardio protect 54*, ATG4B inh 36, PP5 primary 6 and PP1 counter -8.
Screening CCOc1c(Br)cc(C(N)=O)cc1OC returned Cardio protect 6, ATG4B inh 1, PP5 primary 4 and PP1 counter 4.
`CCN(C[C@H]1N[C@@](CC)(C(=O)OC)[C@H]2C(=O)N(Cc3ccccc3)C(=O)[C@@H]12)C(=O)c1ccc(C(C)(C)C)cc1` gave Cardio protect 63* and ATG4B inh -1.
`Cc1[nH]c2ccccc2c1/C=N/NC(=O)CNC(=O)c1cccs1` gave Cardio protect 5, ATG4B inh -9, PP5 primary 2 and PP1 counter -3.
`CC(C)C(NC(=O)C(C)N1C(=O)c2ccccc2C1=O)c1ccccc1` (centres undefined) gave Cardio protect 1, ATG4B inh 3, PP5 primary -2 and PP1 counter -2.
`Cc1ccc(NC(=O)NC2CC(=O)N(c3ccc4c(c3)OCCO4)C2)c(C)c1` (centres undefined) gave Cardio protect 6, ATG4B inh -13, PP5 primary -1 and PP1 counter -6.
For Cc1nn(C(C)C(=O)NCCCN2CCCCCC2)c(=O)c2cc3sccc3n12 (centres undefined) the results were Cardio protect 1, ATG4B inh 5, PP5 primary 2 and PP1 counter -1.
For Cc1cc(=O)[nH]c(SCC(=O)Nc2c(C)n(C)n(-c3ccccc3)c2=O)n1 the results were Cardio protect -3, ATG4B inh -6, PP5 primary -1 and PP1 counter -3.
CCn1c(=O)cc(OCC(=O)Nc2ccccc2C#N)c2ccccc21 was read as Cardio protect 60*, ATG4B inh -4, PP5 primary 0 and PP1 counter -4.
For COc1cc(/C(C)=N/NC(=O)CSc2nc3ccccc3[nH]2)ccc1O the results were Cardio protect -1, ATG4B inh -10, PP5 primary 1 and PP1 counter -1.
For CCOc1cccc(/C=N/NC(=S)Nc2cc(S(=O)(=O)N3CCOCC3)ccc2N2CCOCC2)c1O the results were Cardio protect 54*, ATG4B inh -12, PP5 primary 1 and PP1 counter 4.
Screening c1coc(-c2nnc3sc(-c4cccs4)nn23)c1 returned Cardio protect 53*, ATG4B inh 5, PP5 primary 3 and PP1 counter 1.
Screening CCCCn1c(N)c(N(CCOC)C(=O)C2CCN(C(=O)c3ccc(F)cc3)CC2)c(=O)[nH]c1=O returned Cardio protect 5, ATG4B inh 2, PP5 primary -3 and PP1 counter -2.
COc1ccc(/C=N/N=C2/CC(C)(C)Cc3n[nH]c(=O)cc32)cc1 was read as Cardio protect 10, ATG4B inh 0, PP5 primary 1 and PP1 counter -2.
`COc1cc(S(C)=O)ccc1-c1nc2ncccc2[nH]1` (centres undefined) gave Cardio protect 6, ATG4B inh 3, PP5 primary -4 and PP1 counter 1.
Cn1nc(-c2ccccc2F)c2cc(C(=O)Nc3ccc4c(c3)OCCO4)sc21 was read as Cardio protect 56*, ATG4B inh -19, PP5 primary 3 and PP1 counter 2.
Screening Cc1nc2ccc(C(=O)OCC(=O)N(C)c3ccccc3)cc2nc1C returned Cardio protect -1 and ATG4B inh -3.
Screening Cc1ccc(C(=O)ON=C2CCN(c3ccc([N+](=O)[O-])cc3)CC2)cc1 returned Cardio protect -4, ATG4B inh -11, PP5 primary 3 and PP1 counter 16*.
`COc1ccc(C2CCCCCN2C(=O)C2CCN(S(=O)(=O)c3cccc(C(C)=O)c3)CC2)cc1` (centres undefined) gave Cardio protect 83* and ATG4B inh -18.
For COCCCNC(=O)CN(CCc1ccccc1)S(=O)(=O)c1ccccc1 the results were Cardio protect 8, ATG4B inh -6, PP5 primary 2 and PP1 counter 1.
COC(=O)c1ccc(/C=C/c2nc3ccccc3c(=O)[nH]2)cc1 was read as Cardio protect -10, ATG4B inh -7, PP5 primary 3 and PP1 counter -1.
Screening COC(=O)c1cc(NC(=O)c2cc3ccccc3o2)cc(C(=O)OC)c1 returned Cardio protect 89*, ATG4B inh -2, PP5 primary 0 and PP1 counter -1.
For Cc1ccccc1-c1nnc(NC(=O)CSc2nc3ccccc3s2)s1 the results were Cardio protect -8, ATG4B inh 5, PP5 primary 3 and PP1 counter 17*.
COc1cc(C(=O)NNC(=O)c2ccc3ccccc3n2)cc(OC)c1OC was read as Cardio protect 61*, ATG4B inh -8, PP5 primary 1 and PP1 counter 2.
`COc1ccccc1NC(=O)C(=O)NCCC1CCCCN1S(=O)(=O)c1ccc(F)cc1` (centres undefined) gave Cardio protect 0, ATG4B inh -9, PP5 primary 5 and PP1 counter -1.
`CC(C)CC(=O)Nc1ccc(C(=O)COC(=O)Cc2n[nH]c(=O)c3ccccc23)cc1` gave Cardio protect 72*, ATG4B inh -35, PP5 primary 2 and PP1 counter 2.
`COc1ccc(/C=C/C(=O)OCC(=O)Nc2ccc3c(c2)OCO3)cc1` gave Cardio protect -5, ATG4B inh 1, PP5 primary 1 and PP1 counter 0.
`COc1ccc(NC(=O)C2CCCC2)cc1S(=O)(=O)N1CCOCC1` gave Cardio protect 0, ATG4B inh -6, PP5 primary -1 and PP1 counter -4.
For C/C(=N\NC(=O)c1cc(-c2cccnc2)nc2ccccc12)c1ccc(O)cc1O the results were Cardio protect 52*, ATG4B inh -9, PP5 primary 3 and PP1 counter 3.
Screening Cc1nn(-c2ccccc2)c(N2CCCC2)c1/C=N/NC(=O)c1cc(-c2cccnc2)nc2ccccc12 returned Cardio protect 59*, ATG4B inh 33, PP5 primary 3 and PP1 counter 5.
Screening N#C/C(=C\c1coc2ccccc2c1=O)C(N)=S returned Cardio protect -17, ATG4B inh 6, PP5 primary 3 and PP1 counter 0.
Screening COc1cc2nc3n(c(=O)c2cc1OC)-c1ncccc1C(=O)NC3Cc1ccccc1 (centres undefined) returned Cardio protect 9.
CCOc1ccc(/C(O)=C2/C(=O)C(=O)N(CCCN3CCOCC3)C2c2ccc(F)cc2)cc1C (centres undefined) was read as Cardio protect 3, ATG4B inh 1, PP5 primary 2 and PP1 counter 4.
